Reference: PubChem BioAssay
The source made the active and inactive calls.

Experiments:
[1] = E. coli DRC41 culture turbidity changes, primary screen, E. coli filamentation inducer project, strain DRC41, OD650, 48 h (AID 1152);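 note: E. coli MC1000 strain DRC41 lacking acrAB efflux pump and sulA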; conditions: E. coli DRC41 (acrAB sulA), higher = more signal, called active from +8 up or from −8 down
[2] = small-molecule binders of probe aLefty1, primary screen, biochemical, small-molecule microarray, 635/667 nm fluorescence (AID 1153); conditions: higher = more signal;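 note: score merges spot fluorescence with signal-to-noise ratio from the scanned slide images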
[3] = PSAC antagonists in infected red cells, primary screen, cell-based, P. falciparum Indochina, OD700, 1 h (AID 1154); conditions: P. falciparum Indochina infected RBC osmotic lysis, higher = more signal, called active from +8 up or from −8 down
[4] = PSAC antagonists in infected red cells, primary screen, cell-based, P. falciparum Indochina, OD700, 2 h (AID 1155);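 note: lysis reports solute entry through the parasite surface anion channel PSAC; channel blockers reduce lysis of infected cells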; conditions: P. falciparum Indochina infected erythrocytes, osmotic lysis OD700; higher = more signal, called active from +8 up or from −8 down
[5] = osmotic lysis modulators in infected erythrocytes, primary screen, PSAC antagonist project, cell-based, P. falciparum Indochina, OD700, 3 h (AID 1156); conditions: higher = more signal, called active from +8 up or from −8 down
[6] = PSAC antagonists in infected red cells, primary screen, cell-based, P. falciparum Indochina, OD700, 18 h (AID 1157); conditions: P. falciparum Indochina infected erythrocytes, osmotic lysis OD700, 18 h; higher = more signal, called active from +8 up or from −8 down
[7] = modulators of S6 phosphorylation in cells, primary screen, cell-based, A549, cytoblot, luminescence, serum-stimulated (AID 1158); conditions: A549 phospho-S6 cytoblot, 5 h, higher = more signal;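 note: serum-stimulated A549 lung adenocarcinoma cells; signal is phosphorylated S6 detected by cytoblot immunostaining with HRP secondary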
[8] = target: NADPH oxidase 2 (Homo sapiens) (UniProt P04839); assay: NOX2-dependent H2O2 signal modulators, primary screen, NOX inhibitor project, cell-based, HEK293-NOX2, PMA-stimulated, Amplex Red fluorescence (AID 1159); conditions: 45 min, higher = more signal, called active from +8 up or from −8 down; note: test concentration not given here
Sequence of NADPH oxidase 2 (Homo sapiens) (P04839 whole entry, looked up): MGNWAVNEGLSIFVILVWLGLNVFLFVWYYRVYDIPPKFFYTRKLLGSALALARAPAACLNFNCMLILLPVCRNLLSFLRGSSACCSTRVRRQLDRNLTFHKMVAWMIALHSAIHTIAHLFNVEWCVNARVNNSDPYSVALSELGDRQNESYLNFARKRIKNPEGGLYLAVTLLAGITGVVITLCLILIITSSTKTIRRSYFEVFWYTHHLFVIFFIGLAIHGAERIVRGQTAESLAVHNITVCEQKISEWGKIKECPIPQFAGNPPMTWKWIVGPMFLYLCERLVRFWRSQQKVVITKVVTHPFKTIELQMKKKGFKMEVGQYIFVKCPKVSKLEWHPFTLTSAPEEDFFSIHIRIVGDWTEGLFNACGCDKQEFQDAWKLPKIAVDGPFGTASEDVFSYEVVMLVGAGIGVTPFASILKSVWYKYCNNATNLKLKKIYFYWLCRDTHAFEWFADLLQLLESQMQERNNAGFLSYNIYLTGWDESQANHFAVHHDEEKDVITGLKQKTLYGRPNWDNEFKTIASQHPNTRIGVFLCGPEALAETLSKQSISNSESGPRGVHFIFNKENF

[9] = target: NADPH oxidase 4 (Homo sapiens) (UniProt Q9NPH5); assay: NOX4-dependent H2O2 signal modulators, primary screen, NOX inhibitor project, cell-based, HEK293-NOX4, tetracycline-induced, Amplex Red fluorescence (AID 1160); conditions: 45 min, higher = more signal, called active from +8 up or from −8 down
Sequence of NADPH oxidase 4 (Homo sapiens) (Q9NPH5 whole entry, looked up): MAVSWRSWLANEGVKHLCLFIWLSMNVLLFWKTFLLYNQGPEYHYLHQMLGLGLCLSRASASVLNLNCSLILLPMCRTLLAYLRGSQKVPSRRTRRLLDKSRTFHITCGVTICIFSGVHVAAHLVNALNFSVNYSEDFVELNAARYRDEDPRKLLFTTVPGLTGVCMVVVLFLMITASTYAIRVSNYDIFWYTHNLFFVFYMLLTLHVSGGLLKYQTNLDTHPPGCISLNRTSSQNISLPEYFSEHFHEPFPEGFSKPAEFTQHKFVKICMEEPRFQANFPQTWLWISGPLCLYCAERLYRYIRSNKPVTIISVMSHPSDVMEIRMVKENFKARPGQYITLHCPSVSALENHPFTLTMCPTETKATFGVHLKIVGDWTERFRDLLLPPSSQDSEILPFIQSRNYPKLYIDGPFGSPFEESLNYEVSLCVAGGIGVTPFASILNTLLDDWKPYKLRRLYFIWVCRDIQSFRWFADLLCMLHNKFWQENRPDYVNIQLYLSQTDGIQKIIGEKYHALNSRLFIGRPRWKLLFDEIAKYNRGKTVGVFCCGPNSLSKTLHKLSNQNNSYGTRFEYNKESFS

[10] = target: NADPH oxidase 5 (Homo sapiens) (UniProt Q96PH1); assay: NOX5-dependent H2O2 signal modulators, primary screen, NOX inhibitor project, cell-based, HEK293-NOX5, Amplex Red fluorescence (AID 1161); conditions: HEK293-NOX5, ionomycin, 45 min, higher = more signal
Sequence of NADPH oxidase 5 (Homo sapiens) (Q96PH1 whole entry, looked up): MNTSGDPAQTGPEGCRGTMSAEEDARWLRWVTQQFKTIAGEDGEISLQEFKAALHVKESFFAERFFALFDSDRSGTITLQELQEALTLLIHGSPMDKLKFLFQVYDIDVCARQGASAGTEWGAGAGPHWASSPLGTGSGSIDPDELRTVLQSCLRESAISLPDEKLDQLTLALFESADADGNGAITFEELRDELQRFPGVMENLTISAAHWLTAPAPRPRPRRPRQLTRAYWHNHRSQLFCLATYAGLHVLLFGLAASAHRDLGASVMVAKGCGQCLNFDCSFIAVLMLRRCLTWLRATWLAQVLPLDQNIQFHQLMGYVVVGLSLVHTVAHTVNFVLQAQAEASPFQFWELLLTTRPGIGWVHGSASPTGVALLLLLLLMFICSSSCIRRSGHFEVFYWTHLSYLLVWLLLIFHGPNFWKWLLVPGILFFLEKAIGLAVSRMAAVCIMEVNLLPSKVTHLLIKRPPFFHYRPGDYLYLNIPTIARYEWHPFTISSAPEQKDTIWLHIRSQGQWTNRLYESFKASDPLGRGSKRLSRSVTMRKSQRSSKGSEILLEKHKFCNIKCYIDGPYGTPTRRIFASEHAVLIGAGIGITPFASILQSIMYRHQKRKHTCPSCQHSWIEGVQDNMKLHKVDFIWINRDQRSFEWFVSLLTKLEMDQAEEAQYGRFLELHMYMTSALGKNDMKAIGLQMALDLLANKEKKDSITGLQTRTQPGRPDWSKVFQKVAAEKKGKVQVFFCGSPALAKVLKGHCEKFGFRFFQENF

[11] = A549 cell viability effects, profiling panel, calcein-AM fluorescence, 48 h, basal (AID 1162); conditions: higher = more signal; note: test concentration not given here
[12] = adipocyte viability effects, profiling panel, cell-based, 3T3-L1 adipocytes, calcein-AM fluorescence, 48 h, basal (AID 1163); conditions: 3T3-L1 adipocytes viability, higher = more signal; note: test concentration not given here
[13] = HepG2 cell viability effects, profiling panel, calcein-AM fluorescence, 48 h, basal (AID 1164); conditions: higher = more signal; note: test concentration not given here
[14] = MM1S cell viability effects, profiling panel, calcein-AM fluorescence, 48 h, basal (AID 1165); conditions: higher = more signal;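 note: viability of MM1S multiple myeloma cells under basal unstimulated conditions; test concentration not given here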
[15] = basal RPMI8226 viability, no added stimulus, profiling panel, cell-based, calcein-AM fluorescence, 48 h, PK04 Diversity Set (AID 1166); conditions: RPMI8226 myeloma viability, higher = more signal;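 note: cells grown under basal conditions without added stimulus; test concentration not given here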
[16] = basal HepG2 mitochondrial membrane potential changes, profiling panel, cell-based, JC-1 fluorescence, 24 h, 100 nL compound (AID 1167); conditions: higher = more signal; note: test concentration not given here
[17] = basal 3T3-L1 adipocyte mitochondrial potential changes, profiling panel, cell-based, JC-1 fluorescence, 3T3-L1 adipocytes, 24 h, 100 nL compound (AID 1168); conditions: JC-1 mitochondrial fluorescence, higher = more signal, called active from +8 up or from −8 down; note: test concentration not given here
[18] = basal RPMI8226 mitochondrial membrane potential changes, profiling panel, cell-based, JC-1 fluorescence, 24 h, 100 nL compound (AID 1169); conditions: RPMI8226 myeloma, JC-1 mitochondrial potential fluorescence, higher = more signal; note: test concentration not given here
[19] = basal MM1S mitochondrial membrane potential changes, profiling panel, cell-based, JC-1 fluorescence, 24 h, 100 nL compound (AID 1170); conditions: higher = more signal; note: test concentration not given here
[20] = A549 lung cancer cell viability effects, profiling panel, resazurin fluorescence, 24 h, PK04 Diversity Set (AID 1171); conditions: higher = more signal, called active from +8 up or from −8 down; note: test concentration not given here

SMILES | z-score [1] | composite z-score [2] | z-score [3] | z-score [4] | z-score [5] | z-score [6] | z-score [7] | z-score [8] | z-score [9] | z-score [10] | z-score [11] | z-score [12] | z-score [13] | z-score [14] | z-score [15] | z-score [16] | z-score [17] | z-score [18] | z-score [19] | z-score [20]
CN(C)CCCCNC(=O)[C@H]1C[C@H]2C(=O)N[C@@H](Cc3ccccc3)C(=O)N2[C@H]1c1ccc(O)cc1 | 1.22 (inactive) | 0.0161 | -0.0717 (inactive) | -0.63 (inactive) | 0.347 (inactive) | -0.512 (inactive) | 0.403 | -1.35 (inactive) | -1.66 (inactive) | -3.92 | -0.451 | 0.7 | -0.98 | -0.417 | 0.287 | -0.77 | -0.248 (inactive) | -0.136 | -0.149 | -0.1 (inactive)
CCCCCN1CC=CC23O[C@@H]4/C=C\CCC(C)OC(=O)C4[C@H]2C(=O)N(CCCCCO)[C@@H]3C1=O (stereo not given in full) | 2.65 (inactive) | -0.493 | 0.42 (inactive) | -0.524 (inactive) | -0.935 (inactive) | -0.875 (inactive) | 0.832 | 1.03 (inactive) | -0.177 (inactive) | 1.45 | -0.213 | 1.56 | 0.167 | 0.599 | -0.0704 | -0.356 | 0.637 (inactive) | -0.982 | -0.617 | 0.475 (inactive)
COC(=O)c1ccc(C(O)C2C=CC3C(=O)N(c4ccccc4)C(=O)C3N2Nc2ccc(C#N)cc2)o1 (stereo not given) | -0.855 (inactive) | 0.117 | 6.87 (inactive) | 1.66 (inactive) | 1.36 (inactive) | 0.975 (inactive) | -0.757 | -0.499 (inactive) | -4.57 (inactive) | -2.23 | 0.88 | 0.0728 | 2.04 | -0.182 | -1.52 | 0.822 | -0.559 (inactive) | 0.111 | -0.849 | 0.276 (inactive)
COCCOC(=O)N1C(=O)[C@@]2(c3cc(C#CCC(C(=O)OC)C(=O)OC)ccc31)[C@H](c1ccccc1OCCO)N1[C@H](c3ccccc3)[C@H](c3ccccc3)OC(=O)[C@H]1[C@@H]2C(=O)N1CCc2cc(OC)c(OC)cc2C1 | 2.09 (inactive) | 0.438 | 1.87 (inactive) | -0.226 (inactive) | -0.23 (inactive) | -0.466 (inactive) | 0.61 | 1.26 (inactive) | 1.56 (inactive) | 0.631 | 0.178 | 1.76 | -0.821 | -0.906 | -0.756 | -0.0323 | 2.21 (inactive) | -0.833 | -0.702 | 1.34 (inactive)
